# Targets with a hit are over-represented here; the source holds about 8,800 in all. About 0.5% of all pairs of compound and target were hits. A number with no mark means an inactive call.
# Key:
# Assay in all cases: log2 fold change, soluble protein after heating vs DMSO (PISA); higher = thermal stabilisation; K562 lysate, 10 uM; active = over 0.2 and 3.5 SD of the protein, either way, in both replicates (recomputed)
# vemurafenib = compound: CCCS(=O)(=O)Nc1ccc(F)c(C(=O)c2c[nH]c3ncc(-c4ccc(Cl)cc4)cc23)c1F [vemurafenib]
# How it was run: (§1)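 A 30 min treatment with 10 μM compound was applied to crude K562 extract at 1 mg/mL protein in PBS pH 7.4 with 1 mM MgCl2. Heating for 3 min spanned 48°C-58°C, after which aliquots were pooled, adjusted to 0.5% NP-40 at 4°C and spun at 21,000xg for 90 min. TMTpro 16plex LC-MS/MS of the supernatant, with channel sums equalised, gave values recorded as log-two fold change in thermal stability against solvent controls, from duplicates.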
# [1] = compound: CCCS(=O)(=O)Nc1ccc(F)c(C(=O)c2c[nH]c3ncc(Cl)cc23)c1F
# How it was run: as §1
# barasertib = compound: CCN(CCCOc1ccc2c(Nc3cc(CC(=O)Nc4cccc(F)c4)[nH]n3)ncnc2c1)CCOP(=O)(O)O [barasertib]
# How it was run: as §1
# [2] = compound: CC[C@@H]1C(=O)N(C)c2cnc(Nc3ccc(C(=O)NC4CCN(C)CC4)cc3OC)nc2N1C1CCCC1
# How it was run: as §1
# volasertib = compound: CC[C@@H]1C(=O)N(C)c2cnc(Nc3ccc(C(=O)N[C@H]4CC[C@H](N5CCN(CC6CC6)CC5)CC4)cc3OC)nc2N1C(C)C [volasertib]
# How it was run: as §1
# [3] = compound: CCn1c(C(=O)N(C2CC2)C2CC2)cc2c3c(ncn3C)c(Nc3cc(C)n(C)n3)nc21
# How it was run: as §1
# [4] = compound: CCn1cc(-c2ccnc3[nH]c(-c4cccc(CN(C)C)c4)cc23)c(-c2ccc(NC(=O)N(C)C)cc2)n1
# How it was run: as §1
# [5] = compound: CN1CCC(CNc2ccc3ncc(-c4cccc(OC(F)(F)F)c4)n3n2)CC1
# How it was run: as §1
# saracatinib = compound: CN1CCN(CCOc2cc(OC3CCOCC3)c3c(Nc4c(Cl)ccc5c4OCO5)ncnc3c2)CC1 [saracatinib]
# How it was run: as §1
# sotrastaurin = compound: CN1CCN(c2nc(C3=C(c4c[nH]c5ccccc45)C(=O)NC3=O)c3ccccc3n2)CC1 [sotrastaurin]
# How it was run: as §1
# Chain of UniProt Q08426 (Q08426 whole entry, looked up): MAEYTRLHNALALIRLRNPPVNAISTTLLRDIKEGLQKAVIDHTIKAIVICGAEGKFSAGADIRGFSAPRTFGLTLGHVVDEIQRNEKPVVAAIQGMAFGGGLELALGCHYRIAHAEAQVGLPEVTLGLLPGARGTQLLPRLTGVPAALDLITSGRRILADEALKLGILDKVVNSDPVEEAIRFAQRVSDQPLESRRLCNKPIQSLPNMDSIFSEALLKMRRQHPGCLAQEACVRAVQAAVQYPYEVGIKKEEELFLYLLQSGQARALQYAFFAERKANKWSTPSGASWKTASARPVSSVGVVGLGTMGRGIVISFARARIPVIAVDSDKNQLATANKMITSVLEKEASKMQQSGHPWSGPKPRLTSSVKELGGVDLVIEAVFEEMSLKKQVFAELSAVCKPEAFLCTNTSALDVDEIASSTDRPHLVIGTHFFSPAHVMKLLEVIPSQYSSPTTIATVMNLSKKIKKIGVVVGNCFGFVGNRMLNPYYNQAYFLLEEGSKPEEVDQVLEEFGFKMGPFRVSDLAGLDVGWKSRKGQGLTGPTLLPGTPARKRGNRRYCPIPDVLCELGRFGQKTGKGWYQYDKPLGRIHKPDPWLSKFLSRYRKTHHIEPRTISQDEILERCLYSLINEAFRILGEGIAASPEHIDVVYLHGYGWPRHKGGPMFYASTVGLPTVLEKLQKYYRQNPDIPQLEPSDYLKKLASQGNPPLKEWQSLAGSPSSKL
# Chain of UniProt Q14153 (Q14153 whole entry, looked up): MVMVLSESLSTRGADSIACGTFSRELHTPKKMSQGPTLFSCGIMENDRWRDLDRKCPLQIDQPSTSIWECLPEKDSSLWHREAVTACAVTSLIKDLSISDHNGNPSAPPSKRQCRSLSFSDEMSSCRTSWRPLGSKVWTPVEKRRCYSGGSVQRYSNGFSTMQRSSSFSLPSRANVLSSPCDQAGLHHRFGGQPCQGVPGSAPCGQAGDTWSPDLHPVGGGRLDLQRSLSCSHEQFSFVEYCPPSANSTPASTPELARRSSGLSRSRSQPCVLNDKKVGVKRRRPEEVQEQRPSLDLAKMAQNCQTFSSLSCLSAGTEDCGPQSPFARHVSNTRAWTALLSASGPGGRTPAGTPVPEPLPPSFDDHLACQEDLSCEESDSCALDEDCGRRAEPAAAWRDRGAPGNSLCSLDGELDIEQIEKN
# Chain of UniProt Q9HCG7 (Q9HCG7 whole entry, looked up): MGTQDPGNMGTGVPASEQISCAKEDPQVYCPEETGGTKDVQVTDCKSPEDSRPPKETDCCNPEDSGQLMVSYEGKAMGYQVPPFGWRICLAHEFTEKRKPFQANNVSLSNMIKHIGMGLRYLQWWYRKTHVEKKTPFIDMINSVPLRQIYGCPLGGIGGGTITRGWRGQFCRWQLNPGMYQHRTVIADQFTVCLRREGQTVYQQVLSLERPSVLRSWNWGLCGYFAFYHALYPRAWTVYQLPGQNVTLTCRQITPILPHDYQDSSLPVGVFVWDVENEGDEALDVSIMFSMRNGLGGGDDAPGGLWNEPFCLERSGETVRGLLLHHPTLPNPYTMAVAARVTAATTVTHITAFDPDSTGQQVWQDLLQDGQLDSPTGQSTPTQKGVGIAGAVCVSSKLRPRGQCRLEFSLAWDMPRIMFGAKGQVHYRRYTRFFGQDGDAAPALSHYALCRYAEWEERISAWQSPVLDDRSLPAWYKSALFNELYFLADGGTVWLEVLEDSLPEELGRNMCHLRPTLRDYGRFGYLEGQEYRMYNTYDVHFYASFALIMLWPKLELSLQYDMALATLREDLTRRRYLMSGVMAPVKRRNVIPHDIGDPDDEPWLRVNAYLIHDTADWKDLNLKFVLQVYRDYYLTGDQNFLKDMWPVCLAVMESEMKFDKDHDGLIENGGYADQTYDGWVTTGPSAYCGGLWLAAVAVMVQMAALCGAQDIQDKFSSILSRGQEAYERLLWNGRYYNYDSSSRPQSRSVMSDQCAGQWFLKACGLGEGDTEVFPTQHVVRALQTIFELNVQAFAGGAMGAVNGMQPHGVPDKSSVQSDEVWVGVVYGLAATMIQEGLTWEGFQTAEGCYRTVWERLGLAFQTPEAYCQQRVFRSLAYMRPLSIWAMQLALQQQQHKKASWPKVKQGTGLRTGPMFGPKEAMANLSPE
# Chain of UniProt Q9NRW4 (Q9NRW4 whole entry, looked up): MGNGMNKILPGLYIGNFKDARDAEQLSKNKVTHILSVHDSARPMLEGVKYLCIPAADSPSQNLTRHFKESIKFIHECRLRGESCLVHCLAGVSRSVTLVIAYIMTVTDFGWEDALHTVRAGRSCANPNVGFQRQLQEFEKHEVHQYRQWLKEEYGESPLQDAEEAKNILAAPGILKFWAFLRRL
# Chain of UniProt Q9P0K8 (Q9P0K8 whole entry, looked up): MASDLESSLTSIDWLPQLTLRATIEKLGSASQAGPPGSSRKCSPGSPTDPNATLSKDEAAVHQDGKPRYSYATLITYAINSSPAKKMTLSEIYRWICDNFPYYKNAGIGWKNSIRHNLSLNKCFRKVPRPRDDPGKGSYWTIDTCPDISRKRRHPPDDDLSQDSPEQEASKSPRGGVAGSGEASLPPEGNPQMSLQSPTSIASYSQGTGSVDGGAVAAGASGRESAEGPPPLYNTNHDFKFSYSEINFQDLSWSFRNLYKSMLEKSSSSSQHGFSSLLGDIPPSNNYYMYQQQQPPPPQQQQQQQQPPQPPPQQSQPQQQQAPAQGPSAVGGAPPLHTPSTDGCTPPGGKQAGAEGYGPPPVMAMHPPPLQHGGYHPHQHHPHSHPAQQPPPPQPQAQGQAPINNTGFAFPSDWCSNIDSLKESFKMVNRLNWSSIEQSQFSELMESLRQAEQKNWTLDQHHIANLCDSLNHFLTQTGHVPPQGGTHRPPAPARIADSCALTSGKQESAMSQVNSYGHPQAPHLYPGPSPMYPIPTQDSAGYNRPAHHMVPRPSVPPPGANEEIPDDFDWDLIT
# Chain of UniProt Q8NFI3 (Q8NFI3 whole entry, looked up): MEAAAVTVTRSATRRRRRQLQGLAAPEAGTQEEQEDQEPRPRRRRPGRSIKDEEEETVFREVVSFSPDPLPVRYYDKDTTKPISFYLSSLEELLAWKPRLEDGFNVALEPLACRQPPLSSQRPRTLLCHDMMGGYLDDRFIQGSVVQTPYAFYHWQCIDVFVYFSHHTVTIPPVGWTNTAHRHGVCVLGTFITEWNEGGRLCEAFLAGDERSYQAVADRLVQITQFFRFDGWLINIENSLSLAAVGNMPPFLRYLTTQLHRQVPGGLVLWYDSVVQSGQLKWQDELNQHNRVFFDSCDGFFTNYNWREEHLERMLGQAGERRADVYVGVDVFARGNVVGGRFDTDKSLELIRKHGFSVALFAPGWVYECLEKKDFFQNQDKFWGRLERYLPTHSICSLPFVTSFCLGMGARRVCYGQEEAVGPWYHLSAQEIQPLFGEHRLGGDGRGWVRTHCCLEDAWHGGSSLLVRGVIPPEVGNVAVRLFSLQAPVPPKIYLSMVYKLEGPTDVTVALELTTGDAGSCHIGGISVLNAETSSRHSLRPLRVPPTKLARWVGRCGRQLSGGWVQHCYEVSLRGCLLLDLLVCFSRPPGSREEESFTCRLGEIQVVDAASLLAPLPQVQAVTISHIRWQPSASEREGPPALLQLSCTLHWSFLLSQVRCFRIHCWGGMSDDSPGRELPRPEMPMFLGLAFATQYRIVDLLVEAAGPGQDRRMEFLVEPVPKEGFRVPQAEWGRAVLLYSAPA
# Chain of UniProt Q9UKR5 (Q9UKR5 whole entry, looked up): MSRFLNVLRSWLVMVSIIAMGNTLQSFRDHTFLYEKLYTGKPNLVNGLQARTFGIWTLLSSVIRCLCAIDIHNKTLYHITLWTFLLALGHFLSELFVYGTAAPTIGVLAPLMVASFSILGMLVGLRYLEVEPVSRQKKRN
# Chain of UniProt P58012 (P58012 whole entry, looked up): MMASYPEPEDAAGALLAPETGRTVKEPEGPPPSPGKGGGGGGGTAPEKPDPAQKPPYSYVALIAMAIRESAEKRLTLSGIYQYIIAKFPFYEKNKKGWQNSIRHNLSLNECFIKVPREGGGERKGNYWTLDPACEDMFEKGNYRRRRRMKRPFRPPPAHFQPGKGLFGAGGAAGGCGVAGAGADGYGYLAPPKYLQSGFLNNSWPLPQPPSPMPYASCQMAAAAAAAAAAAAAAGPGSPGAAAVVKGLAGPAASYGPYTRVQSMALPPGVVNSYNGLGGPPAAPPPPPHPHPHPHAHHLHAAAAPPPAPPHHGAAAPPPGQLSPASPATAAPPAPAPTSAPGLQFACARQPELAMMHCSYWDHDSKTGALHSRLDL
# Chain of UniProt P11171 (P11171 whole entry, looked up): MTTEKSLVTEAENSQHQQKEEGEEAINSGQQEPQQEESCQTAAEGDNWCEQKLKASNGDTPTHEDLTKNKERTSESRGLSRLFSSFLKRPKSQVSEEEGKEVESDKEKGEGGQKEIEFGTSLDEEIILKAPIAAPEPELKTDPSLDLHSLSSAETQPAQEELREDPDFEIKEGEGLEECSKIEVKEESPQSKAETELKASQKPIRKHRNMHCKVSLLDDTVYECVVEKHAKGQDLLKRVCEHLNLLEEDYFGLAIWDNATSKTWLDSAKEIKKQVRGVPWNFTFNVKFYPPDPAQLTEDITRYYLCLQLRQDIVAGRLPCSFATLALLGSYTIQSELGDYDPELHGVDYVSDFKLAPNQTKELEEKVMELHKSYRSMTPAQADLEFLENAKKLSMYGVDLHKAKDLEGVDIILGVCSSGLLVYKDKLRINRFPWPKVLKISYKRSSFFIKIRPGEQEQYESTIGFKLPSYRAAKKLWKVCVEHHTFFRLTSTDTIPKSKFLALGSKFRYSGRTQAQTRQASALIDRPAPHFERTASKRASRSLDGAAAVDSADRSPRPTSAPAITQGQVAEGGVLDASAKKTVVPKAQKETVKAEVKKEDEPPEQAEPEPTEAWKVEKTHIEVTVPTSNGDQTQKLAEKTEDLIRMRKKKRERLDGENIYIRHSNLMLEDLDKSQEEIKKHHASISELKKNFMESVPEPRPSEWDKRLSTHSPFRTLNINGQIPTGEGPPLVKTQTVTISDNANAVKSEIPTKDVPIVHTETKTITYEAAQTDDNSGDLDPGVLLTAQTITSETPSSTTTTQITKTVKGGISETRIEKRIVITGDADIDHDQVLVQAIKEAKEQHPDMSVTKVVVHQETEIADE
Target,log2 fold change (vemurafenib),log2 fold change [1],log2 fold change (barasertib),log2 fold change [2],log2 fold change (volasertib),log2 fold change [3],log2 fold change [4],log2 fold change [5],log2 fold change (saracatinib),log2 fold change (sotrastaurin)
FAM83D (UniProt Q9H4H8),-0.015,0,0.074,0.045,-0.047,-0.01,-0.052,0.029,-0.008,0.032
DVL2 (UniProt O14641),0.067,-0.172,0.119,-0.033,0,0.007,0.011,-0.003,0.018,-0.055
FBXO38 (UniProt Q6PIJ6),-0.042,-0.024,0.052,-0.121,0.037,0.028,0.006,0.036,-0.039,0.027
FBXO22 (UniProt Q8NEZ5),0.017,0.001,0.025,0.011,-0.027,0.012,-0.002,-0.008,-0.015,0.01
FAU (UniProt E9PR30),-0.009,-0.015,-0.17,0.005,-0.002,0.036,0.33 (active),-0.076,-0.042,-0.012
FTSJ3 (UniProt Q8IY81),-0.004,-0.011,0.006,0.011,-0.033,0.024,0,-0.005,0.015,-0.003
DTYMK (UniProt P23919),-0.008,0.042,0.022,-0.062,0.006,0.059,0.011,-0.032,0.011,-0.033
FIG4 (UniProt Q92562),0.107,0.071,-0.085,-0.201,-0.012,-0.045,0.104,-0.012,0.032,0.092
FTSJ1 (UniProt Q9UET6),-0.036,-0.006,-0.043,-0.04,-0.056,-0.003,0.067,0.027,-0.018,0.089
GBF1 (UniProt Q92538),0.023,0.04,0.087,-0.004,-0.05,0.006,-0.011,-0.046,-0.011,0.019
EIF2B4 (UniProt Q9UI10),-0.064,0.026,0.006,0.04,-0.032,0.048,–,–,0.042,0.047
EFCAB14 (UniProt O75071),0.022,0.001,-0.01,0.039,0.008,-0.042,-0.058,0.047,0.023,0.005
FOXK1 (UniProt P85037),-0.01,0.008,0.025,-0.007,-0.019,0.013,-0.014,0.026,0.005,-0.012
FAT2 (UniProt Q9NYQ8),0.213,0.19,-0.001,0.016,-0.097,0.089,-0.487,0.248,–,0.125
"EPB41, A0A2R8Y6D0",-0.019,-0.004,0.043,-0.108,0.006,-0.24,-0.047,0.594 (active),-0.082,0.044
ENGASE (UniProt Q8NFI3),0.034,0.05,0.003,0,-0.035,-0.031,0.028,0.052,-0.019,-0.008
DYRK1A (UniProt Q13627),-0.06,-0.009,0.025,-0.047,-0.016,0.038,-0.004,0.044,-0.017,-0.013
"EEF1A1, A0A087WVQ9",0.011,0.047,-0.069,0.027,-0.003,-0.026,-0.016,-0.12,0.077,0.013
FBXO45 (UniProt P0C2W1),-0.064,0.088,0.031,-0.077,-0.04,0.062,-0.002,0.037,–,0.028
GATAD2A isoform 3 (UniProt Q86YP4),-0.014,0.019,0.008,0.012,-0.014,-0.004,-0.058,0.022,0.022,-0.002
ENY2 (UniProt Q9NPA8),-0.057,0.016,0.072,-0.036,0.033,0.048,0.886 (active),-0.406 (active),-0.003,-0.003

Target,log2 fold change (vemurafenib),log2 fold change [1],log2 fold change (barasertib),log2 fold change [2],log2 fold change (volasertib),log2 fold change [3],log2 fold change [4],log2 fold change [5],log2 fold change (saracatinib),log2 fold change (sotrastaurin)
DUS2 (UniProt Q9NX74),0.022,0.032,-0.026,-0.033,-0.071,-0.016,-0.095,0.023,-0.095,-0.017
ELAVL1 isoform 2 (UniProt Q15717),0.035,0.024,-0.013,-0.03,-0.029,0.035,0.013,-0.083,-0.001,0.024
FAM120B (UniProt Q96EK7),0.001,0.045,-0.009,0.01,-0.029,0.033,-0.011,-0.085,0.005,0.008
FYCO1 isoform 4 (UniProt Q9BQS8),0.024,0.019,0.045,0.027,-0.004,0.031,-0.104,0.063,0.04,0
FIBP (UniProt O43427),-0.011,0.041,0.105,-0.236 (active),-0.013,-0.001,-0.028,-0.021,0.039,0.008
GIPC3 (UniProt Q8TF64),–,-0.119,0.055,-0.15,-0.041,-0.045,-0.01,0.144,0.029,0.006
FAM76B (UniProt Q5HYJ3),0.048,-0.005,–,0.04,0.005,-0.008,0.025,0.007,-0.003,0.027
FTSJ1 isoform 2 (UniProt Q9UET6),-0.164,0.021,–,-0.024,0.013,–,-0.019,0.047,–,–
"FBRSL1, A0A3B3IRR3",0.132,–,0.055,0.069,–,0.085,0,-0.061,-0.028,-0.039
EID1 (UniProt Q9Y6B2),–,–,–,0.015,–,0.001,-0.073,0.002,-0.157,–
EPN2 (UniProt I3L356),–,0.212,-0.106,–,-0.026,–,-0.277,0.075,–,–
ERG28 (UniProt Q9UKR5),–,-0.012,0.065,0.179,0.048,–,0.541,-0.497 (active),0.1,–
ELAVL4 (UniProt P26378),-0.045,0.035,–,-0.119,-0.038,0.054,-0.006,0.029,-0.052,0
DYRK1A isoform 2 (UniProt Q13627),–,–,0.006,–,–,0.308,0.085,0.221,–,0.033
ETFRF1 (UniProt Q6IPR1),0.084,-0.003,0.012,–,-0.03,0,-0.005,-0.03,-0.01,-0.002
FAM53B (UniProt Q14153),0.046,–,0.009,0.071,–,0.059,-0.096,0.13,0.096,-0.149
EIF2AK3 (UniProt Q9NZJ5),–,-0.216,–,–,0.231,0.119,-0.063,-0.199,0.01,–
GAPVD1 (UniProt Q14C86),–,0.116,0.078,–,-0.305,–,–,–,–,–
DTL (UniProt Q9NZJ0),-0.007,–,0.044,–,–,0.02,0.065,-0.034,-0.1,-0.03
FAM111A (UniProt Q96PZ2),-0.02,0.432 (active),–,-0.34,-0.045,0.112,–,–,0.055,-0.016
EPB41 isoform 4 (UniProt P11171),–,0.014,–,–,0.134,-0.079,-0.073,-0.065,–,-0.02

Target,log2 fold change (vemurafenib),log2 fold change [1],log2 fold change (barasertib),log2 fold change [2],log2 fold change (volasertib),log2 fold change [3],log2 fold change [4],log2 fold change [5],log2 fold change (saracatinib),log2 fold change (sotrastaurin)
"EIF2B5, A0A3B3ITK8",–,-0.071,–,–,0.081,–,–,–,–,–
FOXL2 (UniProt P58012),–,0.026,0.051,0.01,0.046,0.174,–,–,-0.038,–
GBA2 (UniProt Q9HCG7),–,0.12,-0.01,0.099,-0.21,0,-0.076,0.025,0.033,0.001
FNDC3A (UniProt Q9Y2H6),–,–,–,–,–,0.044,-0.451,0.138,–,-0.113
FAM204A (UniProt Q9H8W3),-0.003,–,–,–,–,0.059,0.273,-0.614 (active),–,-0.083
EPS8L2 (UniProt Q9H6S3),–,0,-0.049,0.022,0.023,-0.034,-0.196,0.056,0.045,-0.049
EVI5L isoform 2 (UniProt Q96CN4),–,–,–,–,–,–,0.057,-0.183,–,–
DUSP22 isoform 2 (UniProt Q9NRW4),0.134,-0.109,-0.016,–,0.006,-0.033,-0.125,0.052,0.009,–
EHHADH (UniProt Q08426),–,0.082,-0.066,0.117,-0.108,-0.037,0.055,-0.037,0.091,-0.044
EXO5 (UniProt Q9H790),–,–,0.111,–,–,-0.022,–,–,–,0.128
EWSR1 (UniProt H7BY36),-0.035,–,-0.055,0.095,–,-0.046,-0.056,-0.043,0.024,-0.02
FMNL2 isoform 3 (UniProt Q96PY5),–,0.022,–,–,-0.013,-0.103,–,–,0.04,0.08
FOXJ2 (UniProt Q9P0K8),–,–,-0.049,-0.149,–,0.1,-0.062,-0.071,-0.101,–
GART (UniProt C9JZG2),–,-0.014,0.086,-0.021,0.06,-0.043,0.135,0.085,–,0.09
GC isoform 3 (UniProt P02774),-0.008,–,–,0.022,–,-0.27,0.146,-0.12,-0.02,0.043
GDE1 (UniProt Q9NZC3),–,0.038,0.108,0.107,0.092,0.005,1.04 (active),-0.455 (active),0.035,-0.064
FAT1 (UniProt Q14517),–,0.022,–,0.32,0.025,-0.344,0.001,-0.036,–,-0.333
DST isoform 3 (UniProt Q03001),–,–,0.041,0.052,–,–,1.48 (active),-0.213,–,–
EIF3I (UniProt Q5TFK1),–,0.147,–,–,-0.112,–,-0.048,0.044,–,–
ESRRB isoform 1 (UniProt O95718),–,–,-0.004,–,–,-0.118,0.242,-0.127,–,–
GCA (UniProt P28676),–,0.124,–,–,-0.048,–,-0.139,0.168,–,–

# From the supplement of paper PMC10849652
